Test results reported in PubChem BioAssay (NCI).
The panel holds about 83,000 compounds, 20% with a hit somewhere; the sample as a whole holds those more often.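 Compound tested at a single concentration for 48 hours in 96-well plates; a percent growth value below 10 was scored as active.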 Values without a mark were called inactive. The source made the active and inactive calls.

What follows are molecules tested on EKVX NSCLC (assay: NCI-60 one-dose screen, 48 h (100 = growth as untreated, 0 = no growth, -100 = all killed)). Conditions: 10 µM unless noted.
Protocol: Growth inhibition of the EKVX human Non-Small Cell Lung tumor cell line is measured as a screen for anti-cancer activity. Cells are grown in 96 well plates and exposed to the test compound for 48 hours. Compounds are tested at a single concentration, which is 10^-5 M for most compounds. The reported endpoint is percent growth (GI% or GIPRCNT), where numbers from 0 - 100% represent growth inhibition, and numbers from -100% - 0 represent cell death. For example, a value of 40 represents 60% growth inhibition. A value of 0 means no net growth occurred over the course of the experiment. A value of -40 indicates 40% of cells at the beginning of the experiment died by the end of the experiment. A value of -100 means all cells are dead at the end of the experiment.
NCI-60 Human Tumor Cell Lines Screen was performed using the standard one-dose NCI protocol, which is described in more detail at https://dtp.cancer.gov/discovery_development/nci-60/default.htm.
Compounds with GIPRCNT values below 10 were considered active. Activity score was based on GIPRCNT using the following formula: […]
Score is 0 for GIPRCNT values of 100 or above, 50 for GIPRCNT values of 0, and 100 for GIPRCNT values of -100.

Row | Structure (SMILES) | growth
1 | ClCCn1cnc2c(SCc3ccccc3)ncnc21 | 77.2%
2 | Cc1cc(N2CCN(CC(=O)Nc3ccc4c(ccn4Cc4ccccc4)c3)CC2)nc(N2CCOCC2)n1 | 74.8%
3 | COc1ccc2c(c1)CC[C@@H]1[C@@H]2CC[C@]2(C)C3C(=CC(COC(C)=O)C4C(=O)N(c5ccc(Cl)cc5)C(=O)C43)C[C@@H]12 (stereo not given in full) | 108%
4 | Clc1ccc(-c2cc(-c3ccccc3)nc(N3CCN(CCCNc4ccnc5cc(Cl)ccc45)CC3)n2)cc1 | 80.1%
5 | C=C1C(=O)O[C@H]2[C@H]1CC/C(COC(=O)C(=O)c1c[nH]c3ccc(Cl)cc13)=C\CC[C@@]1(C)O[C@@H]21 | -73.6% (active)
6 | COc1ccc(-c2cc(C(=O)N3N=C(c4ccc(N)cc4)CC3c3ccc(Cl)cc3)c3cc(OC)ccc3n2)cc1 (stereo not given) | 88.1%
7 | [N-]=[N+]=NCC1OC(n2cnc3c(NC(=O)Nc4ccccc4)ncnc32)C2OC(=O)CC12 (stereo not given) | 104%
8 | Cc1ccc2cnc(N)c(C#Cc3cc(C(=O)Nc4ccc(CN5CCN(C)CC5)c(C(F)(F)F)c4)cnc3C)c2c1 | 12.6%
9 | N#Cc1ccc(/C=C/c2cn(-c3ccccc3)nc2-c2cccc([N+](=O)[O-])c2)cc1 | 66.8%
10 | COc1ccc(-c2cc(C(=O)N3N=C(c4ccc(N)cc4)CC3c3ccc(Cl)cc3)c3ccccc3n2)cc1 (stereo not given) | 41%
11 | O=C1OCC2=C1C(c1ccccc1)c1cc3c(cc1N2CCO)OCCO3 (stereo not given) | 48.4%
12 | O=C(/C=C/c1ccco1)Nc1ncc(Cc2cc(Cl)ccc2Cl)s1 | 34.2%
13 | Fc1cc2[nH]ncc2c2c3c(c(-c4cn[nH]c4C(F)(F)F)nc12)CCCC3 | 8.29% (active)
14 | COC(=O)c1ccc2cc(OC)c(OC)cc2c1 | 84.8%
15 | COc1cc(/C=N/NC(=O)c2ccc(-n3cc(-c4ccccc4)nn3)cc2)cc(OC)c1OC | 91.1%
16 | COc1ccc2c(c1)c(-c1nc(-c3ccc4ccccc4c3)cs1)cn2C | 85.8%
17 | CC12OC(CC(O)C1O)n1c3ccccc3c3c4c(c5c6ccccc6n2c5c31)C(=O)N(CCN1CCCC1)C4=O (stereo not given) | 38.4%
18 | O=C(/C=C/c1ccccc1Cl)c1cccc(OCCCCOc2cccc(C(=O)/C=C/c3ccccc3Cl)c2)c1 | 107%
19 | COC(=O)[C@]1(C)CCC[C@]2(C)[C@H]3C[C@@H]4[C@H]5[C@@H]6CC/C(=N\OCC/C(N)=N/O)[C@H]5[C@@]3(CC[C@H]21)CC4(C(C)C)O6 | 62.5%
20 | O=C(Nc1cccnc1Nc1ccc(Cl)cc1)c1cn(Cc2cccc(Oc3ccccc3)c2)nn1 | 53.5%

Row | Structure (SMILES) | growth
21 | O=C(Nc1cc(Cl)ccc1O)c1ccccc1Nc1ccnc(C(F)(F)F)c1 | 75.8%
22 | Nc1cc(Br)cc2c1[nH]c(=O)c1ccccc12 | 82%
23 | O=C1/C(=C/c2ccccn2)SC(=S)N1N1CCOCC1 | 90.6%
24 | Cn1cc(-c2nonc2-c2c[nH]c3ccccc23)c2cc(Br)ccc21 | 33.6%
25 | CN1C(=O)/C(=C/c2ccc(C(=O)Nc3ncc(Cc4cc(Cl)ccc4Cl)s3)cc2)SC1=S | 67%
26 | O=C1/C(=C/c2c[nH]c(=O)[nH]c2=O)SC(=S)N1Cc1ccccc1 | 74.6%
27 | O=C(C[C@]1(O)C(=O)Nc2ccc(Br)cc21)c1ccco1 | 107%
28 | COc1ccc2c(c1)C(C)Cc1c(ncnc1-n1cnc3cc(C)ccc31)N2C (stereo not given) | 40.3%
29 | O=C(O)CCCCCCCCCCN1C(=O)/C(=C2/C(=O)N(CC(=O)O)c3ccc(Br)cc32)SC1=S | 97.2%
30 | COc1ccc2cc(-c3nc4ccc(C)cn4c3NCc3ccco3)c(=O)[nH]c2c1 | 55.9%
31 | Cc1ccc(C2CC(c3cccc(Nc4ccncc4)c3)=Nc3c(N)nc(N)nc3N2)cc1 (stereo not given) | 60.2%
32 | Cc1ccc2c(c1)=C/C(=C\c1cc(-c3ccccc3)[nH]c1O)C(=O)N=2 | 52%
33 | C=C(C)[C@@H]1CC[C@]2(C)[C@H](C=CC3=C4C[C@@](C)(CO)CC[C@]4(C)CC[C@]32C)[C@@]1(C)CCCN | 42.5%
34 | CCOC(=O)/C(=C(/C)NCC(C)C)c1cc(O)c(O)c2c(C)cc(=O)[nH]c12 | 89.3%
35 | Brc1ccc(Nc2nc(Nc3cnc4ccccc4c3)c3[nH]cnc3n2)cc1 | 40.3%
36 | O=C1C(Cl)=C(Nc2ccccc2)C(=O)c2ccccc21 | -91.9% (active)
37 | O=C(NCc1ccc(Cn2c(=O)sn(-c3ccccc3)c2=O)cc1)OCc1ccc2cccc(O)c2n1 | -35.9% (active)
38 | CCN(CC)CCn1c2ccc(OC)cc2c2sc3cc(O)ccc3c(=O)c21 | 47.3%
39 | O=C(NNc1nc2cc(F)ccc2n2c(CN3CCOCC3)ccc12)c1ccccc1 | 14.2%
40 | CCOC(=O)NCCCC(=O)NCCc1ccccc1 | 112%
